# Measured values as given in PubChem BioAssay (EPA / NIEHS).
# Records with an inconclusive call do not appear. Where a structure was tested more than once in an assay, its records may differ in their call. Activity calls are given as the source filed them. How the source made its calls, unless noted: active means hit-call score of the fitted dose curve at least 0.9, where 1 is the maximum; inactive means score below 0.9.
# How the values were obtained:
# [1] = BSK_3C_VCAM1: BioMAP Diversity Plus: 3C Assay for Vascular cell adhesion molecule 1 (VCAM1) Biomarker Activity (AID 2282999); conditions: BioMAP 3C HUVEC, VCAM1 ELISA, cytokine-stimulated; actives raise or lower the signal
# Procedure, shortened: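 HUVEC primary cells, 24 h compound exposure; VCAM-1 by ELISA; gain/loss of signal fitted bidirectionally vs DMSO baseline.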
# [2] = BSK_4H_Eotaxin3: BioMAP Diversity Plus: 4H Assay for Eotaxin 3 Biomarker Activity (AID 2283000); conditions: primary human endothelial cells (HUVEC); actives raise or lower the signal;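 on outcome: CCL26 protein level quantified by ELISA in parallel with SRB cytotoxicity check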
# Procedure, shortened: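 Readout is Eotaxin-3 (CCL26) level by ELISA in primary human umbilical vein endothelial cells harvested 24 h after chemical exposure; activity fitted in both directions against DMSO control.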
# [3] = molecular target: human Peroxisome Proliferator-activated Receptor delta (PPARd), PPARD (gene 5467) (UniProt Q03181); assay: ATG_PPARd_TRANS: Attagene TRANS-FACTORIAL HepG2 Assay for human Peroxisome Proliferator-activated Receptor delta (PPARd) (AID 2283002; active means hit-call score of the fitted dose curve at least 0.9, where 1 is the maximum)
# Procedure, shortened: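 HepG2 cells transiently transfected with GAL4-UAS multiplexed reporter units driven by exogenous chimeric NR-GAL4 proteins; 24 h compound exposure. Reporter mRNA measured by RT-PCR, 6-FAM primer extension, HpaI digestion and capillary electrophoresis; gain of signal fitted relative to DMSO.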
# [4] = read-out: Intercellular Adhesion Molecule 1 (ICAM1), ICAM1 (gene 3383); assay: BSK_3C_ICAM1: BioMAP Diversity Plus: 3C Assay for Intercellular Adhesion Molecule 1 (ICAM1) Biomarker Activity (AID 2283003); conditions: primary human endothelial cells (HUVEC); actives raise or lower the signal
# Procedure, shortened: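 Chemicals are dosed onto primary human umbilical vein endothelium (3C system). After 24 h, ICAM-1 is measured by ELISA, and responses are fitted bidirectionally relative to DMSO.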
# [5] = molecular target: human Retinoic Acid Receptor beta (RARb), RARB (gene 5915) (UniProt P10826); assay: ATG_RARb_TRANS: Attagene TRANS-FACTORIAL HepG2 Assay for human Retinoic Acid Receptor beta (AID 2283004; active means hit-call score of the fitted dose curve at least 0.9, where 1 is the maximum)
# Procedure, shortened: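 Readout is reporter mRNA induction: RNA reverse-transcribed, PCR-amplified, FAM-labelled, HpaI-cut and resolved by capillary electrophoresis. Transiently transfected HepG2 cells carrying exogenous NR–Gal4 chimeras were dosed for 24 h; activity fitted upward relative to DMSO.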
# [6] = BSK_3C_Proliferation: Cell Proliferation Assessment in the BioMAP Diversity Plus: 3C Assay (AID 2283006); conditions: primary human endothelial cells (HUVEC);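 on AC50: potency may reflect either rise or fall in cell number versus DMSO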
# Procedure, shortened: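 Cells (human umbilical vein endothelial, sub-confluent) receive test chemical; after 48 h they are fixed in 10% trichloroacetic acid, stained with 0.1% SRB and read at 560 nm. Activity is referenced to DMSO, fitting increases and decreases.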
# [7] = molecular target: Peroxisome proliferator-activated receptor gamma (Homo sapiens) (UniProt P37231); assay: ATG_PPARg_TRANS: Attagene TRANS-FACTORIAL HepG2 Assay for human Peroxisome Proliferator-activated Receptor-gamma (PPARg) (AID 2283007; active means hit-call score of the fitted dose curve at least 0.9, where 1 is the maximum)
# Procedure, shortened: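 HepG2 cells transiently transfected with multiplexed GAL4-UAS reporter units and exogenous chimeric NR-Gal4 proteins; reporter mRNA quantified after 24 h compound exposure by RT-PCR, fluorescent labelling, HpaI digestion and capillary electrophoresis; gain-of-signal fitted versus DMSO baseline.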
# [8] = molecular target: Nuclear receptor subfamily 1 group I member 2 (Homo sapiens) (UniProt O75469); assay: ATG_PXR_TRANS: Attagene TRANS-FACTORIAL HepG2 Assay for human Pregnane X Receptor (PXR) (AID 2283008; active means hit-call score of the fitted dose curve at least 0.9, where 1 is the maximum)
# Procedure, shortened: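 Transient HepG2 transfectants carrying multiplexed reporter transcription units; PXR activity read through a Gal4 chimera. 24 h exposure. RT-PCR/CE fluorescence; upward curve fit referenced to DMSO.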
# [9] = molecular target: human Retinoic Acid Receptor gamma (RARg), RARG (gene 5916) (UniProt P13631); assay: ATG_RARg_TRANS: Attagene TRANS-FACTORIAL HepG2 Assay for human Retinoic Acid Receptor gamma (RARg) (AID 2283009; active means hit-call score of the fitted dose curve at least 0.9, where 1 is the maximum)
# Procedure, shortened: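 TRANS format measured activity of exogenous NR-GAL4 fusion (RARg) in transfected HepG2 liver cells after 24 h dosing. Induced reporter RNA was detected by RT-PCR/capillary electrophoresis fluorescence, analysed in the positive direction against DMSO.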
# [10] = molecular target: Retinoic acid receptor RXR-alpha (Homo sapiens) (UniProt P19793); assay: ATG_RXRa_TRANS: Attagene TRANS-FACTORIAL HepG2 Assay for human Retinoid X Receptor alpha (RXRa) (AID 2283012; active means hit-call score of the fitted dose curve at least 0.9, where 1 is the maximum)
# Procedure, shortened: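 Measures exogenous chimeric NR-GAL4 activity in transfected HepG2 liver cells after 24 h of dosing. Induced reporter mRNA was detected by RT-PCR with capillary electrophoresis, and gain of signal was analysed against DMSO.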
# [11] = read-out: E-selectin (Homo sapiens) (UniProt P16581); assay: BSK_3C_Eselectin: BioMAP Diversity Plus: 3C Assay for Eselectin Biomarker Activity (AID 2283015); conditions: primary human endothelial cells (HUVEC); actives raise or lower the signal;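 on outcome: cell surface E-selectin protein quantified by ELISA 24 h after dosing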
# Procedure, shortened: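 HUVEC, 3C stimulation; compound exposure 24 h; E-selectin by ELISA; gain- or loss-of-signal fitted bidirectionally vs DMSO baseline.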
# [12] = read-out: Interleukin-1 alpha (IL1a), IL1A (gene 3552); assay: BSK_BE3C_IL1a: BioMAP Diversity Plus: BE3C Assay for Interleukin-1 alpha (IL1a) Biomarker Activity (AID 2283016); conditions: primary human bronchial epithelial cells; actives raise or lower the signal
# Procedure, shortened: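 Signal from IL-1a ELISA, taken 24 h after chemical dosing of human bronchial epithelial cells, is compared with DMSO as baseline using bidirectional curve fitting.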
# [13] = read-out: Monocyte Chemoattractant Protein-1 (MCP1), CCL2 (gene 6347); assay: BSK_3C_MCP1: BioMAP Diversity Plus: 3C Assay for Monocyte Chemoattractant Protein-1 (MCP1) Biomarker Activity (AID 2283017); conditions: primary human endothelial cells (HUVEC); actives raise or lower the signal
# Procedure, shortened: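 HUVEC, 3C system; 24 h chemical exposure; MCP-1 by ELISA; bidirectional curve fit vs DMSO baseline.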
# [14] = read-out: Monocyte Chemoattractant Protein-1 (MCP1), CCL2 (gene 6347); assay: BSK_4H_MCP1: BioMAP Diversity Plus: 4H Assay for Monocyte Chemoattractant Protein-1 (MCP1) Biomarker Activity (AID 2283018); conditions: primary human endothelial cells (HUVEC); actives raise or lower the signal
# Procedure, shortened: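 Endothelial cells from umbilical vein were treated with test chemical, then after 24 h MCP-1 levels were quantified by ELISA; endpoint values came from bidirectional fitting with DMSO as baseline of activity.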
# [15] = molecular target: Retinoic acid receptor alpha (Homo sapiens) (UniProt P10276); assay: ATG_RARa_TRANS: Attagene TRANS-FACTORIAL HepG2 Assay for human Retinoic Acid Receptor alpha (RARa) (AID 2283005; active means hit-call score of the fitted dose curve at least 0.9, where 1 is the maximum)
# Procedure, shortened: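 HepG2 transiently transfected with multiplex GAL4-UAS reporter units including a human RARa–GAL4 chimera; 24 h compound exposure. Reporter mRNA quantified by RT-PCR, 6-FAM labeling and capillary electrophoresis; gain of signal versus DMSO.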
# [16] = molecular target: human RAR-related Orphan Receptor beta (RORb), RORB (gene 6096) (UniProt Q92753); assay: ATG_RORb_TRANS: Attagene TRANS-FACTORIAL HepG2 Assay for human RAR-related Orphan Receptor beta (RORb) (AID 2283010; active means hit-call score of the fitted dose curve at least 0.9, where 1 is the maximum)
# Procedure, shortened: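 Transfect HepG2 with multiple GAL4-UAS reporter transcription units; dose chemicals for 24 h; isolate RNA, reverse-transcribe and PCR-amplify reporter sequences; label, digest and resolve fragments by capillary electrophoresis; fit increases relative to DMSO.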
# [17] = molecular target: human RAR-related Orphan Receptor gamma (RORg), RORC (gene 6097) (UniProt P51449); assay: ATG_RORg_TRANS: Attagene TRANS-FACTORIAL HepG2 Assay for human RAR-related Orphan Receptor gamma (RORg) (AID 2283011; active means hit-call score of the fitted dose curve at least 0.9, where 1 is the maximum)
# Procedure, shortened: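 Transient MRTU transfection of HepG2 (TRANS format, exogenous NR-Gal4 chimera). 24 h dosing. Total RNA → oligo(dT) RT → PCR → 6-FAM labelling → HpaI cut → CE. Gain vs DMSO.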
# [18] = molecular target: human Thyroid Receptor alpha (THRa1), THRA (gene 7067) (UniProt P10827); assay: ATG_THRa1_TRANS: Attagene TRANS-FACTORIAL HepG2 Assay for human Thyroid Receptor alpha (THRa1) (AID 2283014; active means hit-call score of the fitted dose curve at least 0.9, where 1 is the maximum)
# Procedure, shortened: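 Transient HepG2 transfection, NR-Gal4 chimera driving GAL4-UAS reporters; 24 h compound exposure; total RNA, oligo(dT) RT, PCR, fluorescent primer extension, capillary electrophoresis. Upward direction vs DMSO control.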
# [19] = molecular target: human Retinoid X Receptor beta (RXRb), RXRB (gene 6257) (UniProt P28702); assay: ATG_RXRb_TRANS: Attagene TRANS-FACTORIAL HepG2 Assay for human Retinoid X Receptor beta (RXRb) (AID 2283013; active means hit-call score of the fitted dose curve at least 0.9, where 1 is the maximum)
# Procedure, shortened: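 Chimeric receptor-Gal4 activity was assessed in transiently transfected human HepG2 cells after 24 h exposure. Transcripts from GAL4-UAS reporters were quantified by fluorescent RT-PCR and capillary electrophoresis, with DMSO as negative control and baseline.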
# Chain of Retinoic acid receptor alpha (Homo sapiens) (P10276 whole entry, looked up, the tested form may be a part): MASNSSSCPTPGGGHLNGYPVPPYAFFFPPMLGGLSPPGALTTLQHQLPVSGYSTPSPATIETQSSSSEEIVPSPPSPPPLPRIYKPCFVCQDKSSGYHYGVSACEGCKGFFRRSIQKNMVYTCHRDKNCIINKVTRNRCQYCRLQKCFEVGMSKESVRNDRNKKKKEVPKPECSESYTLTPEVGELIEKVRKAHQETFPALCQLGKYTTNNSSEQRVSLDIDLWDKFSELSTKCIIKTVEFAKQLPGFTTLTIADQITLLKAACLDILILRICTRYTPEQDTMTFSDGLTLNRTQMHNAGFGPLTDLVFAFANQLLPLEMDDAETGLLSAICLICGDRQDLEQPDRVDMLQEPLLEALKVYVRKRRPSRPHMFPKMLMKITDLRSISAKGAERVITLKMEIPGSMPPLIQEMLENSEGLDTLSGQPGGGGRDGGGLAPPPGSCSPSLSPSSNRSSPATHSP
# Chain of Peroxisome proliferator-activated receptor gamma (Homo sapiens) (P37231 whole entry, looked up, the tested form may be a part): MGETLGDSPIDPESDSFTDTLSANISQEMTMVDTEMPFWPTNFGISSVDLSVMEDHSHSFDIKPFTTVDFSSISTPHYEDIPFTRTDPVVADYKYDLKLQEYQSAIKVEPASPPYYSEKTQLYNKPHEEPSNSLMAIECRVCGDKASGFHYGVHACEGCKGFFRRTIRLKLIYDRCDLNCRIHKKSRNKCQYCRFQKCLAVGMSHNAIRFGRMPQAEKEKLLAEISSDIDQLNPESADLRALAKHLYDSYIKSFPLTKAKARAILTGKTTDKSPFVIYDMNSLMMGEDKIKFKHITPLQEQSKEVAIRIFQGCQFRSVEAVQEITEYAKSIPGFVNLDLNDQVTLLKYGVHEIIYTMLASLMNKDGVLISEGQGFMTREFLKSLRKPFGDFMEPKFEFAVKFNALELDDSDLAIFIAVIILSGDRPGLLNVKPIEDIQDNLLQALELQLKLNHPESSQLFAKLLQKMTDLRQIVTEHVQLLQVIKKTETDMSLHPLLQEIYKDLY
# Chain of human Retinoic Acid Receptor beta (RARb), RARB (gene 5915) (P10826 whole entry, looked up, the tested form may be a part): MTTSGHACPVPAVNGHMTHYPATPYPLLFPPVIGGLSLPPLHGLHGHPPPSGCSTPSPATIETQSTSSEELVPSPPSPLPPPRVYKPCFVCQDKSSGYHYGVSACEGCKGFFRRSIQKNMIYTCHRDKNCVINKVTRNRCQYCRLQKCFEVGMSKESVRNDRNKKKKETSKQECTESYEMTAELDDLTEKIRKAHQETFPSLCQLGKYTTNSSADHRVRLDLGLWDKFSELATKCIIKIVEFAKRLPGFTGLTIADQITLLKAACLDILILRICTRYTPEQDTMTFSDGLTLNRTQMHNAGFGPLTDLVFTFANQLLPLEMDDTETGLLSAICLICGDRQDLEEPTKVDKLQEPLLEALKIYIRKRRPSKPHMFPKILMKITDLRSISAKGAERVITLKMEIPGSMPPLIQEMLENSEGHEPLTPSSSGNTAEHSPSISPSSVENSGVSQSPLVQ
# Chain of Nuclear receptor subfamily 1 group I member 2 (Homo sapiens) (O75469 whole entry, looked up, the tested form may be a part): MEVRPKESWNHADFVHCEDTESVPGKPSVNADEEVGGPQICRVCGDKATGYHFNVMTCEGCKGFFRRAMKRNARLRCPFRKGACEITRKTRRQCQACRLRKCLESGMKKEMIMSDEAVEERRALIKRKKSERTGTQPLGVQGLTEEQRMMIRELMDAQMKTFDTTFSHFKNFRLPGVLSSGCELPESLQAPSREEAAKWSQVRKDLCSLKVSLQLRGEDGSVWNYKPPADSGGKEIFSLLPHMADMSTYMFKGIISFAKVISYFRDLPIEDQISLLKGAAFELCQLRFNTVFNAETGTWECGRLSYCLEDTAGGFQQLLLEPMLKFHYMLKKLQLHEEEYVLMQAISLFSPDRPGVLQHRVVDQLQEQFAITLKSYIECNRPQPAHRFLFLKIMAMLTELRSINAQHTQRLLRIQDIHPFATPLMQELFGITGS
# Chain of human RAR-related Orphan Receptor gamma (RORg), RORC (gene 6097) (P51449 whole entry, looked up, the tested form may be a part): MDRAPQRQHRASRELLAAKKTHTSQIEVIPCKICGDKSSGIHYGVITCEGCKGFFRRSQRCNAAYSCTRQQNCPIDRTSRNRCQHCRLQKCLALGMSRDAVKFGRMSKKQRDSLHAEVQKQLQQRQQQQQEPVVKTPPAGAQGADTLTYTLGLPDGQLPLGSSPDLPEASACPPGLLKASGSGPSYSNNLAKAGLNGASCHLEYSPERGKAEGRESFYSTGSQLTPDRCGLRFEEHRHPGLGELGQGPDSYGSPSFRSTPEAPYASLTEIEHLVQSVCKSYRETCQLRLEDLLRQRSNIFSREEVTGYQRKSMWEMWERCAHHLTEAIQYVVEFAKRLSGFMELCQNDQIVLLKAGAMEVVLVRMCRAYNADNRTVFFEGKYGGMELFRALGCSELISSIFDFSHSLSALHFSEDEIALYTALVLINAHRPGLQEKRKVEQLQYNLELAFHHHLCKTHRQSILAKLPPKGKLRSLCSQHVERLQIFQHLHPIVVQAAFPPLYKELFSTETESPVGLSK
# Chain of human Thyroid Receptor alpha (THRa1), THRA (gene 7067) (P10827 whole entry, looked up, the tested form may be a part): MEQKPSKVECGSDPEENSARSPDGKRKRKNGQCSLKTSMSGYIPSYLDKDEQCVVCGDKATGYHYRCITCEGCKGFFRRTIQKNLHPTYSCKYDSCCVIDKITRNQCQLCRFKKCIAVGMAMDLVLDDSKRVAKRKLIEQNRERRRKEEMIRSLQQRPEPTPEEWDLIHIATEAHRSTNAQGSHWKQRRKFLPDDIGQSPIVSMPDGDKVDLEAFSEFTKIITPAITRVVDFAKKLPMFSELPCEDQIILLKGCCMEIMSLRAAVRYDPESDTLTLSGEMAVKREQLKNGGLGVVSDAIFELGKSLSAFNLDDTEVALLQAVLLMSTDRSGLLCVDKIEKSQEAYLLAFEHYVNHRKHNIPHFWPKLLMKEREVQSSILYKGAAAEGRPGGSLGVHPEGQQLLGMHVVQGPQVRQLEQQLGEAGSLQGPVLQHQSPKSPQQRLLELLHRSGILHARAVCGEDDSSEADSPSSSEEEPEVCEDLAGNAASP
# Chain of human Retinoic Acid Receptor gamma (RARg), RARG (gene 5916) (P13631 whole entry, looked up, the tested form may be a part): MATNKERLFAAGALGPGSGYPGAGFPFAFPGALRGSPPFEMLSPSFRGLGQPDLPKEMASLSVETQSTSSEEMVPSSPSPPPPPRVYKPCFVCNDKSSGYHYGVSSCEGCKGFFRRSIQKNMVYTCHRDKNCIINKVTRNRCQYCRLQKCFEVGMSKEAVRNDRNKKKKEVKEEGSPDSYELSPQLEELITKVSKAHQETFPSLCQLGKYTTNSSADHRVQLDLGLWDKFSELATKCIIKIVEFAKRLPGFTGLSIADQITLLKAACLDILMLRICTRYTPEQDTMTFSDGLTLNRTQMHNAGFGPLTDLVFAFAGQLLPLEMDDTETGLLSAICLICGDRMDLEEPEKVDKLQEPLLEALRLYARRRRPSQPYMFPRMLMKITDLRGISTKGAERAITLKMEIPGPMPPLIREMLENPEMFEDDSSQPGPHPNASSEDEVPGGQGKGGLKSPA
# Chain of human Peroxisome Proliferator-activated Receptor delta (PPARd), PPARD (gene 5467) (Q03181 whole entry, looked up, the tested form may be a part): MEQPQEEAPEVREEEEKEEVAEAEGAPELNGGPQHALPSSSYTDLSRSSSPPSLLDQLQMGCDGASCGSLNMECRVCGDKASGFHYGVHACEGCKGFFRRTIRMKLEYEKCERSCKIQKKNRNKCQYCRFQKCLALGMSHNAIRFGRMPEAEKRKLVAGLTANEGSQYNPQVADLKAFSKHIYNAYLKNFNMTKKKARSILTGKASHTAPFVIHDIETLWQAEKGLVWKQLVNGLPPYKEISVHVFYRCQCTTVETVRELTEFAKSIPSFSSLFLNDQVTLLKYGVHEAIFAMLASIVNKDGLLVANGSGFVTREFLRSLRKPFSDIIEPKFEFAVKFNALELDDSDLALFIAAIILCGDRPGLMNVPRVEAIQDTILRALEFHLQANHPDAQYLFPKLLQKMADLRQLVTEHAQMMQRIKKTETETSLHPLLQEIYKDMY
# Chain of human RAR-related Orphan Receptor beta (RORb), RORB (gene 6096) (Q92753 whole entry, looked up, the tested form may be a part): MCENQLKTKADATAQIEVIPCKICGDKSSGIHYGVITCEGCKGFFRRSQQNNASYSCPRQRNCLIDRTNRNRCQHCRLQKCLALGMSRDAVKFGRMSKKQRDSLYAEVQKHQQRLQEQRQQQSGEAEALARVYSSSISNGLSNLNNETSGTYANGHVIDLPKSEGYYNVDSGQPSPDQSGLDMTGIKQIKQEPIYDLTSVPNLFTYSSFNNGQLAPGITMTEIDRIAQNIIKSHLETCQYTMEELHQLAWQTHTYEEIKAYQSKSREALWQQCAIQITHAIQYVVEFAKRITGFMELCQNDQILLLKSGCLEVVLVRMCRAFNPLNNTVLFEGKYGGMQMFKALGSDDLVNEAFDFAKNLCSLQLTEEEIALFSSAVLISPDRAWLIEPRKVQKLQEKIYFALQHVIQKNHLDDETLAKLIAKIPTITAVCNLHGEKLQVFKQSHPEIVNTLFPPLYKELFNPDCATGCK
# Chain of Retinoic acid receptor RXR-alpha (Homo sapiens) (P19793 whole entry, looked up, the tested form may be a part): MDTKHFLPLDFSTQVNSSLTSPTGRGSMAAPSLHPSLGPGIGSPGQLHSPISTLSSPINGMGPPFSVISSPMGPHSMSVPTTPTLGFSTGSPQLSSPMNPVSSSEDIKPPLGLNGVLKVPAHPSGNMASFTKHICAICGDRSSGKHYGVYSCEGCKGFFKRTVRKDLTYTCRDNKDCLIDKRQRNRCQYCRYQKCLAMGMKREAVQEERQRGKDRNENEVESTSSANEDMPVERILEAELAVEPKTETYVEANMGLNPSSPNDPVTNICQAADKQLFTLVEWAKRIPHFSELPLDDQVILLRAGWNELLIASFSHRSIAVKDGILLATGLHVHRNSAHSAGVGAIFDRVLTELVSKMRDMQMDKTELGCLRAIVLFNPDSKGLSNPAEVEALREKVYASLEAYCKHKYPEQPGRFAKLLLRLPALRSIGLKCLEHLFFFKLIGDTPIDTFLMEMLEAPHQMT
smiles,measurement,setting,value
CCCCSP(=O)(SCCCC)SCCCC,outcome,[1],inactive
same,outcome,[2],inactive
same,outcome,[3],inactive
same,outcome,[4],inactive
same,outcome,[5],inactive
same,AC50,[6],29.5 µM (active)
same,AC50,[7],30.5 µM (active)
same,outcome,[8],inactive
same,outcome,[9],inactive
same,outcome,[10],inactive
same,AC50,[11],28.1 µM (active)
same,outcome,[12],inactive
same,AC50,[13],26 µM (active)
same,AC50,[14],16.7 µM (active)
COP(=O)(OC)OC(Br)C(Cl)(Cl)Br (stereo unspecified),AC50,[1],29.7 µM (active)
same,AC50,[2],33.2 µM (active)
same,outcome,[3],inactive
same,AC50,[4],36.4 µM (active)
same,outcome,[15],inactive
same,AC50,[6],16 µM (active)
same,outcome,[7],inactive
same,outcome,[9],inactive
same,AC50,[11],30.1 µM (active)
same,AC50,[12],29.8 µM (active)
same,AC50,[13],35.6 µM (active)
same,AC50,[14],30.1 µM (active)
CNC(=O)ON=C(C)SC,outcome,[1],inactive
same,outcome,[2],inactive
same,outcome,[3],inactive
same,outcome,[4],inactive
same,outcome,[6],inactive
same,outcome,[7],inactive
same,outcome,[8],inactive
same,outcome,[16],inactive
same,outcome,[17],inactive
same,outcome,[11],inactive
same,outcome,[12],inactive
same,outcome,[13],inactive
same,outcome,[14],inactive
CCOC(=O)CC(SP(=O)(OC)OC)C(=O)OCC (stereo unspecified),outcome,[1],inactive
same,outcome,[2],inactive
same,outcome,[3],inactive
same,outcome,[4],inactive
same,outcome,[5],inactive
same,outcome,[6],inactive
same,AC50,[7],28.7 µM (active)
same,outcome,[9],inactive
same,outcome,[10],inactive
same,outcome,[18],inactive
same,outcome,[11],inactive
same,outcome,[12],inactive
same,outcome,[13],inactive
same,outcome,[14],inactive
CC(Oc1cccc(Cl)c1)C(=O)O (stereo unspecified),outcome,[1],inactive
same,outcome,[2],inactive
same,outcome,[3],inactive
same,outcome,[4],inactive
same,outcome,[15],inactive
same,outcome,[6],inactive
same,outcome,[7],inactive
same,outcome,[8],inactive
same,outcome,[9],inactive
same,outcome,[17],inactive
same,outcome,[11],inactive
same,outcome,[12],inactive
same,outcome,[13],inactive
same,outcome,[14],inactive
Cc1cc(C2CC2)nc(Nc2ccccc2)n1,outcome,[1],inactive
same,AC50,[2],9.49 µM (active)
same,outcome,[3],inactive
same,outcome,[4],inactive
same,outcome,[15],inactive
same,AC50,[6],15.8 µM (active)
same,AC50,[7],50 µM (active)
same,outcome,[8],inactive
same,outcome,[9],inactive
same,outcome,[17],inactive
same,outcome,[10],inactive
same,AC50,[18],64 µM (active)
same,outcome,[11],inactive
same,outcome,[12],inactive
same,AC50,[13],32.1 µM (active)
same,AC50,[14],17.8 µM (active)
CCOP(=S)(OCC)OC(Cl)C(Cl)(Cl)Cl (stereo unspecified),AC50,[1],14.6 µM (active)
same,outcome,[2],inactive
same,outcome,[3],inactive
same,outcome,[4],inactive
same,outcome,[5],inactive
same,outcome,[15],inactive
same,AC50,[6],32.1 µM (active)
same,outcome,[7],inactive
same,outcome,[8],inactive
same,outcome,[9],inactive
same,outcome,[16],inactive
same,outcome,[10],inactive
same,outcome,[18],inactive
same,AC50,[11],14.7 µM (active)
same,outcome,[12],inactive
same,outcome,[13],inactive
same,outcome,[14],inactive
CN(C)[C@@H]1C(=O)C(C(N)=O)=C(O)[C@@]2(O)C(=O)C3=C(O)c4c(O)cccc4[C@@](C)(O)[C@H]3[C@H](O)[C@@H]12,outcome,[1],inactive
same,AC50,[2],33 µM (active)
same,outcome,[2],inactive
same,outcome,[4],inactive
same,AC50,[6],20 µM (active)
same,outcome,[6],inactive
same,outcome,[7],inactive
same,outcome,[8],inactive
same,outcome,[16],inactive
same,outcome,[10],inactive
same,outcome,[19],inactive
same,outcome,[18],inactive
same,outcome,[11],inactive
same,outcome,[12],inactive
same,outcome,[13],inactive
same,outcome,[14],inactive
